# LmPK inhibitor: LmPK (Leishmania mexicana) enzyme inhibition; purified LmPK, Kinase-Glo ATP luminescence, 1 h; 290,000 tested, 0.37% active; Potency, µM (doses to about 57.5 µM), usual class: inhibitors; AID 1721; Q27686
#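 Purified LmPK (0.1 nM) with 0.5 mM PEP and 0.1 mM ADP in imidazole buffer pH 7.2 with MgCl2/KCl, 1 h at room temperature. ATP formed was read by luciferase luminescence and normalized to no-enzyme and uninhibited controls.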
# Giardia FBPA inh: Giardia lamblia aldolase inhibition; purified Giardia FBPA; Potency, µM (series often up to 59.6 µM), usual class: inhibitors; 290,000 tested, 0.71% active; AID 2451; note: nearly all actives have a fitted effect of over 55% in size
# Target sequence (A8B2U2 whole entry, looked up): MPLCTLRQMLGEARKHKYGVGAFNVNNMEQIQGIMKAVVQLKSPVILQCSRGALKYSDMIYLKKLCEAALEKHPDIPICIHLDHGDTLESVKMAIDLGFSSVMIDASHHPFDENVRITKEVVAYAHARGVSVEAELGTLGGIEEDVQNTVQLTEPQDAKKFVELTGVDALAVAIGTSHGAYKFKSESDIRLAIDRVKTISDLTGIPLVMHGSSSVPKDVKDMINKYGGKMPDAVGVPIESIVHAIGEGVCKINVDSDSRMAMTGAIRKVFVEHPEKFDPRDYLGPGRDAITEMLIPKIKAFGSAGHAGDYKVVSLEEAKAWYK
#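 Giardia FBPA (40 nM reagent) was preincubated 10 min at RT with compound (up to 57.5 uM final), then substrate plus GAPDH/TPI/NAD/arsenate coupling system with diaphorase/resazurin was added; resorufin fluorescence (525/598 nm) was read after 20 min.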
# Shiga inhibitor: blocks Shiga toxin action in Vero cells; 290,000 tested, 9.2% active; Vero cells, Shiga toxin protein synthesis inhibition reporter; inhibition, % at 38.7 µM; in the data active = inhibition mostly above about 28%, no sharp cut-off; inactive = mostly below about 43%
# Cycloheximide cs: counter-screen for Shiga toxin inhibitors: cycloheximide protein synthesis inhibition | max response, % | AID 2314 | cell reporter, cycloheximide protein synthesis inhibition counterscreen | 300,000 tested, 12% active; in the data active = max response mostly above about 13%, no sharp cut-off; inactive = mostly below about 14%; note: read at 38.3 µM for the half of the compounds with a filed dose
# NS1 function inh: blocks influenza NS1 protein function | Potency, µM (highest dose often 46.1 µM) | 270,000 tested, 0.4% active | AID 2326; calls by dose curve; note: actives are rising curves; nearly all actives have a fitted effect of over 50% in size
#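 Recovery from NS1-induced slow growth read by OD600 in budding yeast switched to galactose assay medium (pH 6.0, -URA) at 1:100 dilution. Compound 23 nl per well; the matching strain lacking NS1 serves as control.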
# Hits are given with their value; . = inactive; ? = inconclusive; / = not tested or not shown. Rows were chosen to be rich in hits. Some 14% of all compounds tested hit in one or more screens of this group. Unless noted, calls come from the whole dose curve; as a rule, active = well fitted curve in the direction sought with a large enough effect; inconclusive = small, poorly fitted or top-dose-only effect, or another doubt; inactive = no such curve, though single readings can be large; an effect the other way counts as inactive or inconclusive.
SMILES,LmPK inhibitor,Giardia FBPA inh,Shiga inhibitor,Cycloheximide cs,NS1 function inh
COc1ccc(CNC(=O)Nc2cccc(C)c2)cc1,.,.,.,22,.
COc1cccc(/C=N/NC(N)=S)c1OCc1ccccc1Cl,.,.,.,.,.
Cc1ccnc(NS(=O)(=O)c2cc(-c3cc(C)no3)ccc2C(C)C)c1,.,.,28.2,17.3,.
CCCc1c(C(=O)Nc2ccc(F)cc2C)cnn1-c1ccccc1,.,.,.,.,.
COC(=O)c1ccc(/C=C(\C#N)C(=O)NC(C)c2ccccc2)cc1 (stereo not drawn),.,.,.,.,.
O=C1CC(/C=C/c2ccc(Cl)cc2)=Nc2ccccc2N1,.,.,97.4,38.8,.
Nc1nonc1-n1nnc(C(=O)N/N=C/c2ccccc2Cl)c1CN1CCOCC1,.,/,.,.,.
CN(C)c1ccc(C2NC(=O)c3ccccc3N2)cc1 (stereo not drawn),.,.,66,46,.
CCS(=O)(=O)c1ccc2oc(Nc3ccc(OC)c(OC)c3)nc2c1,.,.,.,.,.
O=C(CNC(=O)c1ccccc1Cl)Nc1ccc(F)cc1,.,.,.,19.5,.
Cc1nn(-c2ccccc2)c(C)c1/C=N/NC(=O)c1cccs1,.,.,.,15,.
CCOC(=O)c1c(NC(=S)Nc2ccc(Cl)cc2)sc2c1CCN(C)C2,.,.,.,.,.
CN(Cc1ccccc1)C(=O)CCC(=O)N(C)Cc1ccccc1,.,.,113,32,.
O=C(CCc1ccc(S(=O)(=O)N2CCOCC2)cc1)Nc1ccc2c(c1)OCCO2,.,.,49.0,14.3,.
CC(C)(C)c1nnc(SCC(=O)c2ccccc2)n(N)c1=O,.,.,63,57,?
COc1ccc(-c2noc(C3CCCN(C(=O)c4c(F)cccc4F)C3)n2)cc1OC (stereo not drawn),.,.,/,.,.
COc1cccc(Nc2ncc3ncc(=O)n(C[C@H]4CCCO4)c3n2)c1,/,.,/,/,/
CCCCSCCCNC(=O)c1ccc(CS(=O)(=O)c2ccc(OC)cc2)o1,.,.,.,.,.
O=C(Nc1ccccc1)OCCOc1cccc(Br)c1,.,.,.,.,.
CCC(=O)N1CCN(c2ccc(NC(=O)c3cc4ccccc4o3)cc2)CC1,.,.,.,16,.
Cc1noc(C)c1C(=O)N1CCC[C@@]2(CCN(c3ccccc3)C2)C1,/,.,/,/,/
COc1ccc2c(c1)CCc1c-2n[nH]c1C(=O)O,.,.,.,.,.
Cc1ccccc1OCC(=O)N/N=C/c1ccc(N2CCOCC2)o1,.,/,.,.,.
COCc1cc(C)nc2sc(C(=O)Nc3cccc(OC)c3)c(N)c12,.,.,66,54,.
O=C(Nc1ccncc1)c1ccc(-c2ccccc2)cc1,.,.,121,36,/
SMILES,LmPK inhibitor,Giardia FBPA inh,Shiga inhibitor,Cycloheximide cs,NS1 function inh
COc1ccc(/C=C2\NC(=O)C(C=NCc3ccccc3)=C2O)cc1,.,.,.,.,.
COc1ccc2cc(-c3cc(C(=O)O)c4ccccc4n3)ccc2c1,.,.,.,.,.
C=C(CO)C1Cc2c(ccc3c(=O)c4c(oc23)COc2cc(OC)c(OC)cc2-4)O1 (stereo not drawn),/,.,/,/,/
Cc1ccc(Nc2ncccc2C(=O)O)cc1C,.,.,92.0,20.6,.
CS(=O)(=O)N(CC(=O)N1CCCCC1)Cc1ccccc1,.,.,.,.,.
CC(C)C1Nc2ccc(C(=O)NCCCN3CCOCC3)cc2NC1=O (stereo not drawn),.,.,.,.,.
Cc1ccc(C(=O)CCNc2ccc(Cl)cc2)o1,.,.,.,17,.
CC(=O)N1CCc2cc(S(=O)(=O)CCC(=O)Nc3ccc4c(c3)OCCO4)ccc21,.,.,.,12.2,.
COc1ccc(/C=C2\C(=O)NC(=S)N2C(=O)c2ccc(F)cc2)cc1,.,.,.,.,.
O=C(COC(=O)CNC(=O)c1ccccc1)Nc1nc(-c2ccccc2)cs1,.,.,.,24.6,.
CCc1ccc2c(c1)C1(NN=C(c3ccc(C)cc3)S1)C(=O)N2 (stereo not drawn),.,.,74,24,.
CN(C)S(=O)(=O)c1cccc(NC(=O)CN2C(=O)NC3(CCc4ccccc4C3)C2=O)c1 (stereo not drawn),.,.,.,.,.
CC(C)=NNC(=O)C1=NNC(=O)C1,.,.,.,.,.
Cc1ccc2c(C)c(C(=O)N(C)C(C)c3ccncn3)oc2c1C (stereo not drawn),.,/,54.5,12.9,.
CCNC(=S)Nc1cc(-c2ccc(Cl)cc2)[nH]n1,.,.,.,23.6,.
CCOC(=O)C1CCCN(c2ncnc3c2cnn3-c2ccc(OC)cc2)C1 (stereo not drawn),.,.,70,35,.
O=C1CCCC(O)=C1N=Nc1cccc(C(=O)O)c1,.,.,.,17,/
COc1ccc(C(=O)NC(=S)Nc2cccc(NC(=O)c3ccco3)c2)cc1[N+](=O)[O-],.,.,.,.,.
O=C(Cc1nc2ccccc2s1)c1ccc(O)cc1O,.,.,65,41,.
Cc1nc(NC(=O)/C=C/c2ccccc2)sc1C(=O)Nc1ccccc1,.,.,.,.,.
O=C(O)c1cnn(-c2nc(-c3ccc(Br)cc3)cs2)c1C(F)(F)F,.,.,53,45,.
Oc1ccc(O)cc1,/,.,/,/,.
Cn1cc(S(=O)(=O)N2CCOCC2)cc1C(=O)Nc1ccc(Cl)cc1,.,.,39,.,.
Cc1nccc(-c2ccc3c(c2)OCO3)n1,.,.,.,.,/
Cc1nn(-c2ccccc2)c(Cl)c1C(=O)NCC(C)c1ccccc1 (stereo not drawn),.,.,73.7,43.4,.
SMILES,LmPK inhibitor,Giardia FBPA inh,Shiga inhibitor,Cycloheximide cs,NS1 function inh
O=C(O)CN1C(=O)/C(=C\c2cc(Br)ccc2OCc2ccccc2Cl)SC1=S,?,.,77,42,.
NCCOc1ccccn1,/,/,/,/,.
CC(C)NCC[C@@H](O)c1cc2ccccc2o1,/,/,/,/,.
O=C(Nc1cccnc1)c1ccc(-c2ccccc2)cc1,.,.,72,33,/
CC(=O)OCC(NC(=O)C(C)NC(=O)OC(C)(C)C)C1OC(n2cc(C)c(=O)[nH]c2=O)C(OC(C)=O)C1OC(C)=O (stereo not drawn),/,.,.,.,/
CC1=NCC[N@@+]1(CCc1ccccc1)Cc1ccccc1,/,/,/,/,.
C=CCOc1ccc(/C=C(\C#N)C(=O)Nc2ccccn2)cc1,.,.,.,.,.
C/C(=N\NC(=O)CN1CCCCC1)c1ccccc1O,.,.,39,23,.
COc1ccc(CN(C(=S)Nc2ccccc2)C2CC(=O)N(c3ccc(F)cc3)C2=O)cc1 (stereo not drawn),.,.,.,31,.
CCCCc1nc2ccccc2c(NC(=O)CN(CC)CC)c1CCC,.,.,.,.,.
COc1cccc(C2=Nn3c(nnc3-c3ccccc3OC)SC2)c1,/,?,.,.,/
Cc1cc(/C=N/NC(=O)c2cc3ccccc3o2)c(C)n1C,.,.,.,.,.
Cc1cccc(OCC2=NS(=O)(=O)c3ccccc3N2)c1,.,.,106,38,.
COc1ccc(C(=O)/C=C/c2ccc(F)cc2)c(OC(=O)c2ccc([N+](=O)[O-])cc2)c1,.,.,.,22.9,.
O=C(Nc1ccnn1C1CCN(C(=O)c2cccc(Cl)c2)CC1)C1CC1,.,/,.,.,.
O=C1c2ccccc2CN2C(=O)c3ccccc3CN12,.,/,.,.,.
C/C(Cn1cnc([N+](=O)[O-])n1)=N\NC(=O)c1ccncc1,.,.,.,.,.
O=C(NC(=S)NNC(=O)c1cccs1)c1ccco1,.,.,.,29.1,.

# Screening data deposited in PubChem BioAssay by National Center for Advancing Translational Sciences (NCATS).
